Source: PubChem
GLS inhibitor – qHTS for Inhibitors of Glutaminase (GLS); GLS enzymatic activity, qHTS titration; Potency, µM (top dose mostly 45.5 µM), hits mostly inhibitors; 0.21% of 410,000 active; AID 624170, 2012
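hKGA; 45 mM KH2PO4 pH 8.2 + 0.02% Tween-20; cpd via pin tool; 1 mM Gln soln; GluOx/HRP/Amplex Red; RT 30 min; fluor. t0 & final.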
BAZ2B inh – qHTS Assay for Inhibitors of BAZ2B. Potency, µM (series often up to 114 µM), usual class: inhibitors. Bromodomain adjacent to zinc finger domain protein 2B (Homo sapiens), Q9UIF8. 4.4% of 360,000 active. AlphaScreen BAZ2B-H3K14Ac peptide displacement; further: nearly all actives have a fitted effect of over 60% in size
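AlphaScreen luminescence quantifies BAZ2B engagement of H3K14Ac peptide; the protein and biotinylated peptide are both at 50 nM final, buffer PBS pH 7.4 with 0.01% Tween-20, all steps at room temperature.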
JMJD2A Tudor inh – qHTS Assay for Inhibitors of JMJD2A-Tudor Domain. Lysine-specific demethylase 4A (Homo sapiens), O75164. AlphaScreen JMJD2A-Tudor / H3K4me3 peptide binding. Potency, µM (highest dose often 114 µM), most hits filed as inhibitors. 4.4% of 390,000 active. AID 504339, 2011; further: nearly all actives have a fitted effect of over 50% in size
HP1b chromo inh – HTS for Inhibitors of HP1-beta Chromodomain Interactions with Methylated Histone Tails; Chromobox protein homolog 1 (Homo sapiens), P83916; AlphaScreen HP1-beta / biotin-H3K9me3 peptide binding; Potency, µM (doses to about 114 µM), most hits filed as inhibitors; 0.56% of 390,000 active; AID 540317, 2011; further: nearly all actives have a fitted effect of over 70% in size
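Compound inhibition of the preformed complex between 50 nM HP1-beta and 50 nM biotinylated H3K9me3 peptide was read by AlphaScreen. Buffer was PBS pH 7.4 with 0.01% Tween-20. Incubations ran 30 min at room temperature, with 10 ug/mL donor/acceptor beads.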
L3MBTL1 block – qHTS Assay for the Inhibitors of L3MBTL1; Lethal(3)malignant brain tumor-like protein 1 (Homo sapiens), Q9Y468; AlphaScreen L3MBTL1–H3K9me1 peptide binding; Potency, µM (highest dose often 57.1 µM), usual class: inhibitors; 0.66% of 230,000 active; further: nearly all actives have a fitted effect of over 60% in size
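AlphaScreen proximity signal between nickel-chelate acceptor and streptavidin donor beads (final 10 ug/mL) reports binding of 50 nM L3MBTL1 to 75 nM biotin-H3 K9me1 peptide; complex incubated with compounds 30 min at room temperature; cefsulodin titration as control.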
G9a block – qHTS Assay for Inhibitors of Histone Lysine Methyltransferase G9a | G9a H3K9 monomethylation, AlphaScreen, 2 h | Potency, µM (doses to about 102 µM), most hits filed as inhibitors | 8.8% of 350,000 active | AID 504332, 2011; further: nearly all actives have a fitted effect of over 75% in size
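Methyltransferase reactions run at room temperature for 2 h (20 nM enzyme, 500 nM biotin-H3K9 peptide, 20 uM SAM) after a 15 min compound preincubation; product detected by AlphaScreen beads and anti-H3K9me1 antibody.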
Large screens that a line does not name were inactive. Only some compounds are listed: those with a hit (about 10% of all), similar ones and a draw of the others. The call rests on the fitted dose curve; in most records, active means well fitted curve in the direction sought with a large enough effect; inconclusive means small, poorly fitted or top-dose-only effect, or another doubt; inactive means no such curve, though single readings can be large; an effect the other way counts as inactive or inconclusive.

COc1cc(-c2cc(N)n(S(=O)(=O)c3ccccc3)n2)cc(OC)c1OC	none (no result: L3MBTL1 block)
O=C(COc1coc(CN2CCc3ccccc3C2)cc1=O)Nc1ccc(Cl)cc1	none
COc1cc(NC(=O)CC(C)n2ccnc2)cc(OC)c1 (stereo not given)	none (no result: L3MBTL1 block)
CCc1ccc(OCc2ccccc2C(=O)Nc2ccc3nc(C)cc(N)c3c2)cc1	none (no result: GLS inhibitor, BAZ2B inh, JMJD2A Tudor inh, HP1b chromo inh, L3MBTL1 block)
Cc1cc(C)n(-c2nc(SCCN(C)C)c3c4c(sc3n2)CCCC4)n1	BAZ2B inh inconclusive, JMJD2A Tudor inh 56.2µM (no result: G9a block)
Cc1cccc(Cn2c(C)c(C)c3cc(C(=O)NCc4ccco4)ccc32)c1	GLS inhibitor inconclusive, JMJD2A Tudor inh inconclusive (no result: L3MBTL1 block)
CCCN1CCN(CC2=C(C(=O)OCC)C(c3ccc(Cl)cc3)NC(=O)N2)CC1 (stereo not given)	none (no result: BAZ2B inh, L3MBTL1 block)
Cc1ccccc1Nc1sc(C(=O)Nc2cccc(Cl)c2)c(N)c1C(N)=O	BAZ2B inh inconclusive, G9a block 79µM
CCN(CC)C(=O)CN1CCN(c2ncccn2)CC1	BAZ2B inh 25µM, JMJD2A Tudor inh 4.5µM, HP1b chromo inh inconclusive, G9a block 5.6µM
O=C(CSc1nc2c([nH]c3ccccc32)c(=O)n1-c1ccc(Cl)cc1)NC1CCCCC1	none (no result: L3MBTL1 block)
Cc1nnc(-c2ccc(N3CCCCCC3)c([N+](=O)[O-])c2)o1	BAZ2B inh inconclusive, JMJD2A Tudor inh inconclusive, G9a block 45µM
CC(=O)C1=C(O)C(=O)N(Cc2ccccc2)C1c1ccc(N(C)C)cc1 (stereo not given)	JMJD2A Tudor inh inconclusive (no result: G9a block)
NS(=O)(=O)c1ccc(NC(=S)N2CCN(S(=O)(=O)c3ccc(F)cc3)CC2)cc1	none (no result: GLS inhibitor, JMJD2A Tudor inh, HP1b chromo inh)
CCn1nc([N+](=O)[O-])c(C(C#N)c2nc3ccccc3n2C)c(Cl)c1=O (stereo not given)	BAZ2B inh 40µM, JMJD2A Tudor inh inconclusive, HP1b chromo inh inconclusive, G9a block inconclusive
Cc1ccc(NC(=O)c2ccc(CN3CC(=O)N4CCCCC4C3=O)cc2)cc1 (stereo not given)	none (no result: L3MBTL1 block)
Clc1cccc(N/N=C/c2ccc(N3CCOCC3)cc2)c1	JMJD2A Tudor inh inconclusive, G9a block 32µM
Cc1ccc(C(=O)Oc2ccc(/C=N/NC(N)=O)cc2)cc1	BAZ2B inh inconclusive, G9a block 28µM
O=C(CCCN1C(=O)/C(=C/c2ccccc2Cl)SC1=S)NNC(=O)c1ccc(Cl)cc1	none (no result: L3MBTL1 block)
N#Cc1ccc(C(=O)Nc2ccc(S(=O)(=O)NC3=NCCCCC3)cc2)cc1	BAZ2B inh inconclusive, G9a block 50.1µM (no result: L3MBTL1 block)
CCOc1ccc(C(=O)N/N=C/c2cccc3cccnc23)cc1	BAZ2B inh 20µM, JMJD2A Tudor inh 79.4µM, L3MBTL1 block inconclusive
CCOc1ccc(N(CC(=O)Nc2ccccc2CC)S(=O)(=O)c2c(C)noc2C)cc1	none (no result: BAZ2B inh, L3MBTL1 block)
CCCCOc1ccc(C2=NC(c3ccncc3)=Nc3ccc(Br)cc3N2)cc1	BAZ2B inh inconclusive, G9a block inconclusive (no result: L3MBTL1 block)
CCCN(CCO)Cc1ccc(Br)cc1	BAZ2B inh inconclusive, JMJD2A Tudor inh 20µM, HP1b chromo inh inconclusive, G9a block 8.9µM
Cc1ccc(C(=O)NNC(=O)CCCN2C(=O)/C(=C/c3ccccc3Cl)SC2=S)cc1	none
Cc1[nH]c2c(ccc3cccnc32)c1C	BAZ2B inh 35.5µM, JMJD2A Tudor inh 44.7µM, HP1b chromo inh inconclusive
COc1cc(-c2ccc(N=Nc3ccc4c(S(=O)(=O)O)cc(S(=O)(=O)O)c(N)c4c3O)c(OC)c2)ccc1N=Nc1ccc2c(S(=O)(=O)O)cc(S(=O)(=O)O)c(N)c2c1O	G9a block 7.1µM (no result: GLS inhibitor, BAZ2B inh, JMJD2A Tudor inh, HP1b chromo inh, L3MBTL1 block)
CCOc1ccc(Oc2nc(NCC(C)C)nc(N3CCOCC3)n2)nn1	none (no result: L3MBTL1 block)
CN(C)CCNC(=O)COc1ccc(C23CC4CC(CC(C4)C2)C3)cc1	G9a block 50µM
